We go through 40 compounds from PubChem BioAssay (NCI).

About 83,000 compounds went through this panel and 20% of them were active in at least one assay; those are over-represented in the sample as a whole.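 Assay: single dose, 48 h. Readout: percent growth (0 = no net growth; negative = cell death). Active: <10.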 Unmarked numbers belong to inactive results. Active and inactive are the calls of the source.

The subject of this test is ACHN renal. The test can be described thus: NCI-60 one-dose screen, 48 h (100 = growth as untreated, 0 = no growth, -100 = all killed). The note with it: 10 µM unless noted. The procedure:
Growth inhibition of the ACHN human tumor cell line is measured as a screen for anti-cancer activity. Cells are grown in 96 well plates and exposed to the test compound for 48 hours. Compounds are tested at a single concentration, which is 10^-5 M for most compounds. The reported endpoint is percent growth (GI% or GIPRCNT), where numbers from 0 - 100% represent growth inhibition, and numbers from -100% - 0 represent cell death. For example, a value of 40 represents 60% growth inhibition. A value of 0 means no net growth occurred over the course of the experiment. A value of -40 indicates 40% of cells at the beginning of the experiment died by the end of the experiment. A value of -100 means all cells are dead at the end of the experiment.
NCI-60 Human Tumor Cell Lines Screen was performed using the standard one-dose NCI protocol, which is described in more detail at https://dtp.cancer.gov/discovery_development/nci-60/default.htm.
Compounds with GIPRCNT values below 10 were considered active. Activity score was based on GIPRCNT using the following formula: […]
Score is 0 for GIPRCNT values of 100 or above, 50 for GIPRCNT values of 0, and 100 for GIPRCNT values of -100.
`O=S(=O)(O)c1ccc(O)c(C2CCCCC2)c1`: the growth is 105%.

As to `N#C/C(=C\c1ccc2c(c1)OCO2)c1ccccc1`, the growth was 93.6%.

As for `CC(C)c1ncc([N+](=O)[O-])n1C`, the growth was 102%.

Turning to `CC1(C)C2CCC1(C)C1(C2)OCCS1` (stereo not given), the growth is 102%.

For `Cc1ccc(S(N)(=O)=O)cc1Cl`, the growth was 107%.

As to `c1ccc(Oc2c3ccccc3nc3ccccc23)cc1`, the growth is 31.9%.

`Cc1ccc(C(C)C)c(OCC(=O)O)c1`: the growth was 112%.

For the compound `C=CCN1CCCC1=O`, the growth was 109%.

With `CCOC(OCC)C(=O)c1ccccc1`, the growth is 99.3%.

Turning to `CC1(C)CCC(C)(C)NC(=S)N1`, the growth is 104%.

As to `Oc1ccc(N=Cc2ccc(OCc3ccccc3)cc2)cc1`, the growth was 99.7%.

As for `Cc1c(Cl)cccc1NC(=S)NC(=O)c1ccccc1`, the growth is 113%.

For `CC(=O)Nc1ncc(S(=O)(=O)c2ccc([N+](=O)[O-])cc2)s1`, the growth was 115%.

Regarding `CSc1cnc2ccccc2n1`, the growth was 107%.

Regarding `CCOC(=O)C(=O)CC(=O)c1ccccc1`, the growth is 94.8%.

Turning to `O=[N+]([O-])c1c(O)c(CNCCCO)cc(CNCCCO)c1O`, the growth was 93.9%.

Take `CN(C)c1ccc2nc3ccc(=[N+](C)C)cc-3oc2c1`: the growth is 70.5%.

Consider `NNC(=O)N/N=C1\C(=O)N(c2nccs2)C(=O)C(=O)C1c1nc2ccccc2s1` (stereo not given), for which the growth is 109%.

In the case of `Cc1ccc(S(=O)(=O)Oc2ccc3sc4c(CO)ccc(NCCN(C)C)c4c(=O)c3c2)cc1`, the growth was -92.7% [100 µM] (active).

With `CCOC(=O)C(C#N)=C1CCN(C)CC1`, the growth was 97.9%.

`Ic1cccs1`: the growth is 103%.

In the case of `NC(=S)N/N=C/c1ccc(OC(=O)COc2ccc(Cl)cc2)cn1`, the growth was 12.5%.

Take `O=C1C=C[C@H](O)[C@@]2(CO)O[C@@H]12`: the growth was 76.7%.

As for `COC1C(=O)CCC2(CO2)C1(O)C1(C)OC1CCC(C)C` (stereo not given), the growth was 72.1%.

Take `C=CCC(OC(C)=O)c1ccc(OC)c(OC)c1` (stereo not given): the growth is 99%.

For `O=C(O)Cc1ccc(Cl)cc1`, the growth was 103%.

On to `COc1cc(CC#N)c([N+](=O)[O-])cc1OC`, for which the growth is 109%.

For the compound `C#CCSc1nnnn1-c1ccccc1`, the growth was 70.2%.

On to `CCOC(=O)c1cc(C)[nH]c(=O)c1C#N`, for which the growth was 101%.

`Nc1ccccc1SC1CC(=O)N(c2ccc(Cl)c(Cl)c2)C1=O` (stereo not given): the growth is 108%.

Consider `Nc1ccc2c(c1)Cc1cc(N)c(N)cc1-2`, for which the growth was 101%.

Regarding `CN(C)CCOC(=O)Nc1ccc(Cc2ccc(NC(=O)OCCN(C)C)cc2)cc1`, the growth is 86.8% [100 µM].

Consider `Nc1ccc(F)cc1F`, for which the growth was 102%.

Regarding `C=CCC(OC(C)=O)c1ccc(C(C)C)cc1` (stereo not given), the growth is 108%.

With `CCCCc1ccc2nc(NC(=O)OC)[nH]c2c1`, the growth is 39.2%.

Take `OCc1cccnc1`: the growth was 102%.

Turning to `Clc1ccc(-c2noc(/C=C\c3ccccc3)n2)cc1`, the growth is 98.3%.

For `Cc1ccc(C2CCCCC2)cc1Br`, the growth was 101%.

On to `NNc1ncccn1`, for which the growth was 105%.

In the case of `CCN(CC)CCCC(C)NC(=S)N/N=C(\C)c1ccccn1` (stereo not given), the growth is 31.4%.
